# Measurements reported in ChEMBL document CHEMBL3988442, “University of Dundee, Small-Polar-MMV Screening Library” (2021).
# Out of some 48,000 compounds screened, about 13,000 (27%) showed an effect of 50% or more. Some of the results follow.
# Test system: Wolbachia pipientis
# Experiment: Anti-Wolbachia Cell-Based Screen
# Assay type: functional
# Design: scale not given: in the data most compounds retested in dose-response had high values
# Details: 5 µM
row,Compound,Percent Effect [%]
1,CC(C)Cc1nc(CN2CC(=O)N(C)c3ccccc3C2=O)no1,-12.92
2,CCOCc1cnc2n1CCN(Cc1cccs1)C2C.O=C(O)C(F)(F)F (stereo not given),10.91
3,CNC(=O)Cc1ccc(NC(=O)NCC(C)c2ncc(C)s2)cc1 (stereo not given),5.803
4,O=C(O)C(F)(F)F.O=S(=O)(C1CC1)N1CCO[C@@H]2CC(COCc3cccnc3)C[C@H]21 (stereo not given in full),111.9
5,Cc1ccc(CSCCn2nc3ccccn3c2=O)cc1,-0.2652
6,CCc1ncnc2c1CCN(Cc1ccc(OC)cc1)CC2.O=C(O)C(F)(F)F,-14.19
7,O=C(NCCNc1ccc(C(F)(F)F)cn1)c1ccc(F)cc1Cl,145.5
8,CC(=O)N1CCCN(C(=O)c2cnc(OC(C)C)c(Cl)c2)CC1,-53.74
9,CCCC(C)NCc1cccnc1N1CCN(c2ccccn2)CC1 (stereo not given),8.499
10,CN(c1ccc(CNc2ccc(Cl)cn2)cc1)S(C)(=O)=O,3.879
11,CC1CCCCN1c1nc2c(c(=O)[nH]1)CCN(Cc1cccnc1)C2 (stereo not given),-7.907
12,O=C(c1cnc(-c2cccs2)s1)N1CCCC(n2ccnc2)C1 (stereo not given),98.86
13,Cc1cnc(N2CCCn3c(nnc3CN(C)C(C)C)C2)nc1.O=C(O)C(F)(F)F,99.73
14,COc1ccc(C(=O)NCCCNc2ncccn2)cc1F,-6.702
15,COc1ccc2c3c1CN(C(=O)N(C)C)CC3=CC(C)(C)CO2,71.28
16,CN1C(=O)C(c2cccnc2)CC12CCN(CCO)CC2 (stereo not given),110.9
17,CCOC(=O)c1sc2ccsc2c1CN.Cl,-6.159
18,CNC(=O)C1CCN(c2nc3nc[nH]c(=O)c3s2)CC1,82.12
19,Cc1ccsc1CN(CCN(C)C)C(=O)C1=NNC(=O)CC1,-65.43
20,CN(C)c1cnn(CC(=O)N2Cc3ccccc3C2)c(=O)c1,8.607
21,COC(=O)N(C)CCCC(=O)Nc1[nH]nc(-c2ccncc2)c1C,-7.715
22,CCOc1ccc(NC(=O)Nc2cnc(N3CCOCC3)nc2)cc1,2.27
23,COc1ccc(CNC(C)c2ccc3[nH]c(=O)[nH]c3c2)cc1 (stereo not given),1.768
24,Cc1nc2ccc(S(=O)(=O)Nc3c(C)nn(CC(=O)O)c3C)cc2s1,96.05

row,Compound,Percent Effect [%]
1,COc1ccc(CN2CCN(C3CCc4ccccc4C3)CC2)cc1O (stereo not given),105.5
2,O=C1CCc2cc(S(=O)(=O)NC(=O)c3ccc4c(c3)CCO4)ccc2N1,-17.2
3,CC1c2ncc(COCC3CCOCC3)n2CCN1S(C)(=O)=O (stereo not given),-5.189
4,CCCNC(=O)Nc1ccn(CCCOC)n1,-11.06
5,CC(=O)c1ccc(C(=O)N2C[C@@H]3CC[C@H](C2)N(Cc2ccccc2)C3)s1,-1.466
6,Cc1nn(C)c(C)c1-c1ccnc(N(C)Cc2noc(C(C)C)n2)n1,-9.96
7,Cc1cnc(N)nc1N1CCN(CCCO)CC1,-5.518
8,CNC(=O)c1ccccc1-c1ccc(S(C)(=O)=O)cc1,101.9
9,Cc1ccc(OCCC(=O)NC(C)c2ccncc2)cc1 (stereo not given),-14.45
10,O=C(NCCc1cccs1)N1CCCC1CCCO (stereo not given),-4.53
11,CC(C)n1ncc2c1NC(=O)CC21C(=O)Nc2c(Cl)cccc21 (stereo not given),-6.68
12,Cc1cnc(NC2CCN(CC(=O)Nc3ccccc3)CC2)nc1C,3.522
13,CNC(=O)COc1ccccc1CNC1CCc2ncnn2C1 (stereo not given),-1.235
14,CN(C(=O)CSc1ncc[nH]1)C1CC1,109.9
15,COc1ccc(CC(=O)N2CCCC2Cn2cc(C)cn2)c(OC)c1 (stereo not given),126.4
16,CC(O)CN1CCN(C(=O)c2cnn(-c3ccccc3F)c2)CC1 (stereo not given),-7.908
17,Cn1ncc2c(N3CCS(=O)(=O)CC3)nc(C3CCCC3)nc21,-3.304
18,O=C(O)C(F)(F)F.O=S(=O)(C1CC1)N1C[C@@H]2CN(Cc3ccoc3)CCO[C@@H]2C1,10.49
19,CCS(=O)(=O)CC(=O)NC(C)c1ccc(F)cc1F (stereo not given),5.956
20,O=C(C1CCCO1)N1CCC(Cn2cc(C3CCCC3)nn2)CC1 (stereo not given),-6.289
21,Cc1cc(C)n(CC(=O)N2CCC(c3ccn4nccc4n3)CC2)n1,104.2
22,COCCN1CCC(CNC(=O)C2(NC(C)=O)CCCCC2)CC1,17.17
23,Fc1ccc(CN2CCC(c3nccnc3-n3ccnc3)CC2)cc1,-7.393
24,Cc1cnc(C)c(N2CCCC(C/C=C/c3ccccc3)(C(=O)O)C2)n1 (stereo not given),-10.18

row,Compound,Percent Effect [%]
1,Cc1ccc(-c2nc(CN3CCn4c(nnc4C4CC4)C3)no2)cc1,-10.52
2,CC(=O)N1CC(=O)N(c2cnn(C)c2)CC12CCN(Cc1nccs1)C2 (stereo not given),-3.662
3,CCn1cc(S(=O)(=O)NCC(OC)c2ccccc2)cn1 (stereo not given),8.527
4,CC(C)c1ccnc(N[C@H]2COC[C@@H]2N2CCCC2)n1,5.714
5,COc1ccc(C)cc1-c1[nH]c2ccccc2c1C(=O)O,86.15
6,Cc1ccccc1CN1C[C@@H](CN(C)CCO)[C@@H](CO)C1,4.643
7,COCCN1CCc2nc(SCc3ccc(F)cc3)[nH]c(=O)c2C1,106
8,O=C(Cc1cccs1)NC1(C(=O)NCC2CC2)CCCC1,4.522
9,Cc1ccc(C(=O)N2CCN(C)C3(CCC(=O)N(C)CC3)C2)c(F)c1 (stereo not given),104.4
10,Cc1ccn(-c2ccccc2NCc2cccnc2)n1,-3.836
11,COC(=O)N1CCCCC1C(=O)N1CCN(c2cccnc2)CC1 (stereo not given),-31.63
12,CCOCCn1c(=O)n(CCC=C(C)C)c2cc(C(=O)O)cnc21,-10.97
13,CC(Cn1cccn1)NC(=O)NCc1cccs1 (stereo not given),-5.342
14,CCCc1n[nH]c(C2CN(C(=O)c3n[nH]c4ccccc34)CCO2)n1 (stereo not given),103.5
15,COc1ccc(CN2CC[C@H](c3nnc(-c4ccco4)o3)C2)cc1,27.76
16,OCCn1cc(CN2CCN(CCOc3ccccc3)CC2)cn1,-4.681
17,O=S(=O)(c1cc2ccccc2o1)N1CCCC1,-2.177
18,Cc1oc(C)c(C(=O)Nc2ccccn2)c1C,13.13
19,NC(=O)c1nc(-c2cccc(Cl)c2)oc1N,102.5
20,O=C(NCCN1CCCCCC1=O)NCc1ccc(Cl)s1,-3.851
21,CC(C)c1noc(CCNC(=O)NCC2Cc3ccccc3O2)n1 (stereo not given),104.8
22,O=C(Nc1cnccn1)[C@H]1CC[C@@H]2[C@@H](CCN2Cc2ccoc2)O1.O=C(O)C(F)(F)F,111.7
23,CCOc1ccc(C2CC(=O)NCc3nc(N)sc32)cc1CO (stereo not given),4.923
24,CC1CN(C)c2ccccc2CN1C(=O)c1ccoc1 (stereo not given),-34.7

row,Compound,Percent Effect [%]
1,O=C(Cn1cnc(-c2cccs2)cc1=O)Nc1cccnc1,14.09
2,O=C(NCCc1nncn1C1CC1)C1SCCc2sccc21 (stereo not given),-5.898
3,CCSc1ccc(C(=O)N2CCCC2C(=O)N2CCOCC2)cn1 (stereo not given),144.8
4,CN(C)CC(=O)N1CCO[C@@H]2CC(COCc3ccncc3)C[C@H]21 (stereo not given in full),100.6
5,CN(Cc1ccccn1)C(=O)c1cc(CN2CCC(O)CC2)on1,-20.11
6,CCNC(=O)C1CCN(c2cc(CC)nc3ccnn23)C1 (stereo not given),-6.245
7,COc1ccccc1-c1ncc(CN2C[C@@H](N(C)C)[C@H](C(C)C)C2)s1,-33.52
8,Cc1ccc(NC(=O)C2CSCN2C(=O)c2cc[nH]n2)c(C)c1 (stereo not given),9.143
9,COc1ccccc1C1(O)CCCN(C(=O)c2cnc(SC)nc2)C1 (stereo not given),97.81
10,O=C1NCC(C(=O)Nc2ncc(Cc3ccc(F)cc3)s2)N1 (stereo not given),110.5
11,CC(C)c1nc(CC(=O)Nc2nc(CN3CCCCCC3)cs2)cs1,13.84
12,CC(Oc1ccccc1C(F)(F)F)C(=O)NCC(=O)N1CCCC1 (stereo not given),-9.214
13,COc1cccc(OCC(=O)NS(=O)(=O)c2cc(F)ccc2F)c1,-14.39
14,O=C(c1nccc2ccccc12)N(Cc1ccco1)CC1CCCO1 (stereo not given),5.16
15,Cc1nc([C@@H]2C[C@@H]3CCN(C(=O)c4ccnnc4)C[C@H]3O2)sc1C,3.729
16,Cc1ccc(C(=O)N2CCSCC2)cc1NC(=O)Cn1cncn1,-1.948
17,CCC(CC)c1cc(C(=O)N2CCN(C(C)C(N)=O)CC2)on1 (stereo not given),-12.57
18,Cc1ccc(S(=O)(=O)N2CC[C@@H]3C[C@H](NC(=O)c4ccncc4)[C@@H]32)cc1,124.2
19,Cc1cc(C)n(CC2CCCCN2CC(=O)N(C)Cc2ccco2)n1 (stereo not given),-0.03535
20,COCC1c2nnn(CC3CC3)c2CCN1C(=O)c1ccnnc1 (stereo not given),-5.349
21,CC(=O)N1C[C@@H]2CC[C@H](C1)N(Cc1ccc(Cn3cccn3)cc1)C2,6.393
22,O=C1NCCCCC1NC(=O)C1(c2cccc(C(F)(F)F)c2)CC1 (stereo not given),-27.01
23,COc1cnc(C2(O)CCN(C(=O)c3ccco3)CC2)c(OC)n1,113.8
